Experimental data from PubChem BioAssay.
Records with an inconclusive call do not appear. The source made the active and inactive calls.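 How the source made its calls, unless noted: active means GFP signal, as percent of the solvent control, above the screen mean plus 3 SD, about 149; inconclusive means no reading because the compound's own fluorescence upset strain identification; inactive means the rest.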

Tests used:
[1] = yeast TOR pathway RPL19A-GFP modulators, primary screen, cell-based, S. cerevisiae, multiplex flow cytometry (AID 1862; in the data active means percent of DMSO control GFP below about 86%;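 further: lower values mimic rapamycin by blocking the RPL19A rise seen in DMSO cells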); details: S. cerevisiae RPL19A-GFP strain, flow cytometry fluorescence, 3 h; at 10 µM; stronger effect = lower value
[2] = modulators of MEP2-GFP levels in yeast, primary screen, S. cerevisiae, multiplex flow cytometry (AID 1867;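 active means GFP response, as percent of the DMSO control, above the screen-wide mean plus 3 SD, about 139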;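 further: median GFP channel fluorescence of barcode-gated MEP2-GFP cells measured by flow cytometry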); details: S. cerevisiae MEP2-GFP strain, 3 h, at 10 µM, stronger effect = higher value, 100% means same as DMSO wells
[3] = modulators of CIT2-GFP expression in yeast, primary screen, S. cerevisiae, GFP fusion, multiplex flow cytometry (AID 1870;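 active means percent response above a set limit, the screen-wide mean plus 3 SD, cut at about 130% in these data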;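 further: barcoded CIT2-GFP strain pooled with four other GFP strains with rapamycin as positive control; median GFP fluorescence per well over plate mean of DMSO wells so 100% = DMSO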); details: 3 h, at 10 µM, stronger effect = higher value
[4] = modulators of LAP4-GFP expression in yeast, primary screen, S. cerevisiae, multiplex flow cytometry (AID 1873); details: 3 h, at 10 µM, stronger effect = higher value
[5] = modulators of AGP1-GFP expression in yeast TOR pathway, primary screen, cell-based, multiplex flow cytometry, S. cerevisiae (AID 1887;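 active means GFP signal above the screen-wide mean plus 3 SD, that is over about 124.5% of the solvent control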;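 further: AGP1-GFP fusion strain of S. cerevisiae within a five-strain barcoded multiplex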); details: 3 h, at 10 µM, stronger effect = higher value
[6] = inhibitors of CD8+ T cell-vesicle binding, pilot screen, LFA-1/ICAM-1 modulator project, MLPCN validation set, flow cytometry (AID 2523;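 active means response below a set limit, under 55% cells CD8-positive and vesicle-bound, and CD8 cells' 90th-percentile brightness under 279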;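 on vesicle binding response: mean PE anti-B7-1 fluorescence of CD8+ cells relative to row control; 100% = QL9-loaded vesicles with DMSO vehicle in the same plate row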); details: 2C mouse CD8+ T cells, at 7 µM, stronger effect = lower value; double positive events: measured here: CD8+/vesicle+ event percentage
[7] = molecular target: Integrin beta-1 (Homo sapiens) + Integrin alpha-4 (Homo sapiens) (UniProt P13612+P05556); assay: inhibition of HUTS-21 binding to VLA-4, pilot screen, VLA-4 allosteric modulator project, U937 cells, HUTS-21 mAb, flow cytometry, validation set (AID 2674;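 active means inhibition above 50%, about 3 SD of the validation set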;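 further: antibody binding induced by the VLA-4 ligand LDV present at three times its Kd; 0% = LDV ligand with antibody and no compound and 100% = antibody without LDV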); details: HUTS-21 LIBS mAb binding, at 6.7 µM, stronger effect = higher value, binding induced by LDV ligand
[8] = superoxide lowering in aged yeast cells, pilot screen, validation compound set (AID 2706;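 active means superoxide response below 65% of plate, a cut near 3 SD across the whole screen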;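 further: yeast exposed to compound for one week at 30 degrees C before staining; 100% = mean of all compound wells on the same plate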); details: S. cerevisiae aging, superoxide DHE fluorescence; at 10 µM; stronger effect = lower value
[9] = molecular target: Beta-adrenergic receptor kinase 1 (Homo sapiens) (UniProt P25098); assay: GRK2 binders displacing RNA aptamer, biochemical, validation, human GRK2, bead flow cytometry (AID 488806;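 active means aptamer binding inhibition above 30%, about 3 SD of noise from non-fluorescent compounds; inactive means inhibition at or below 30%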); details: bead-bound GRK2, FAM-aptamer displacement, at 10 µM, stronger effect = higher value
[10] = molecular target: Beta-2 adrenergic receptor (Homo sapiens) (UniProt P07550); assay: beta2AR agonists driving receptor internalization, pilot screen, cell-based, FAP fluorogen, flow cytometry, validation set (AID 504459;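 active means percent response above 42, roughly 3 SD of non-fluorescent test compounds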;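 further: agonist-driven loss of surface beta2AR via internalization measured by FAP dye flow cytometry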); details: Am2.2-beta2AR cells, FAP surface receptor flow cytometry; at 10 µM; stronger effect = higher value
[11] = molecular target: AP-2 complex subunit beta (Homo sapiens) (UniProt P63010); assay: inhibitors of arrestin peptide binding to AP2, pilot screen, biochemical, validation set, GST-AP2 beads, flow cytometry (AID 504541;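 active means inhibition above 54%, about 3 SD of non-fluorescent compounds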;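 further: AP2 carries R879A mutation and is captured from E. coli lysate; bead-bound FITC arrestin peptide fluorescence measuring arrestin peptide binding to AP2; 0% = DMSO wells and 100% = excess unlabeled arrestin peptide control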); details: FITC arrestin peptide, at 10 µM, stronger effect = higher value, AP2 beta2 appendage fragment, R879A mutant
[12] = yeast V-ATPase proton transport modulators, S. cerevisiae, pHLuorin, HTS validation (AID 504600; in the data active means response above about 15%;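 further: plate controls were DMSO for no effect and reference compound for full effect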); details: S. cerevisiae pHLuorin cytosolic pH, at 10 µM, stronger effect = higher value
[13] = tested on: anti-desmoglein-3 scFv antibody binding to human DSG3; assay: inhibitors of anti-DSG3 scFv binding to DSG3, pilot screen, biochemical, validation compound set, bead-based, flow cytometry (AID 588368;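 active means binding below the plate cutoff, the plate median minus 3 SD, with a reading above zero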;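 further: signal is the median channel fluorescence of bead-bound GFP antibody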); details: Protein G beads, DSG3-Fc, scFv-GFP binding, at 10 µM, stronger effect = lower value
[14] = inhibitors of fungal efflux pumps CDR1, CDR2, MDR1, pilot screen, validation compound set, multiplex, phenotypic (AID 588506;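 active means efflux inhibition above 0.42, the validation set average plus 4 SD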;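 further: Nile Red retained in cells so higher fluorescence means more efflux inhibition; 0 = negative control wells and 1 = enniatin B 25 µM full block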); details: S. cerevisiae pump-expressing triplex, Nile Red efflux flow cytometry; at 10 µM; stronger effect = higher value; the pumps come from Candida albicans
[15] = molecular target: ATP-binding cassette sub-family B member 6 (Homo sapiens) (UniProt Q9NP58); assay: ABCB6 transporter inhibitors, pilot screen, K562-ABCB6 cells, flow cytometry, validation set (AID 588550;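 active means inhibition above the screen-wide mean plus 3 SD, about 51%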;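 further: 0% = DMSO wells and 100% = benzethonium chloride 70 µM positive control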); details: K562-ABCB6 porphyrin accumulation, 1 h, at 10 µM, stronger effect = higher value
[16] = promoters of myeloid differentiation in arrested cells, primary screen, cell-based, GFP/MAC1 double positive, flow cytometry, validation set (AID 588685;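 active means differentiation response of at least 50%, scaled between solvent and reference control, from cells with both markers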;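 further: compound exposure lasts four days before antibody staining and flow analysis; 0% = DMSO wells and 100% = 5 µM fulvestrant positive control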); details: ER-HoxA9 marrow cells, stronger effect = higher value, normalized: vehicle 0, fulvestrant 100

Sequence of AP-2 complex subunit beta (Homo sapiens) (P63010 whole entry, looked up, the tested form may be a part, one chain of several): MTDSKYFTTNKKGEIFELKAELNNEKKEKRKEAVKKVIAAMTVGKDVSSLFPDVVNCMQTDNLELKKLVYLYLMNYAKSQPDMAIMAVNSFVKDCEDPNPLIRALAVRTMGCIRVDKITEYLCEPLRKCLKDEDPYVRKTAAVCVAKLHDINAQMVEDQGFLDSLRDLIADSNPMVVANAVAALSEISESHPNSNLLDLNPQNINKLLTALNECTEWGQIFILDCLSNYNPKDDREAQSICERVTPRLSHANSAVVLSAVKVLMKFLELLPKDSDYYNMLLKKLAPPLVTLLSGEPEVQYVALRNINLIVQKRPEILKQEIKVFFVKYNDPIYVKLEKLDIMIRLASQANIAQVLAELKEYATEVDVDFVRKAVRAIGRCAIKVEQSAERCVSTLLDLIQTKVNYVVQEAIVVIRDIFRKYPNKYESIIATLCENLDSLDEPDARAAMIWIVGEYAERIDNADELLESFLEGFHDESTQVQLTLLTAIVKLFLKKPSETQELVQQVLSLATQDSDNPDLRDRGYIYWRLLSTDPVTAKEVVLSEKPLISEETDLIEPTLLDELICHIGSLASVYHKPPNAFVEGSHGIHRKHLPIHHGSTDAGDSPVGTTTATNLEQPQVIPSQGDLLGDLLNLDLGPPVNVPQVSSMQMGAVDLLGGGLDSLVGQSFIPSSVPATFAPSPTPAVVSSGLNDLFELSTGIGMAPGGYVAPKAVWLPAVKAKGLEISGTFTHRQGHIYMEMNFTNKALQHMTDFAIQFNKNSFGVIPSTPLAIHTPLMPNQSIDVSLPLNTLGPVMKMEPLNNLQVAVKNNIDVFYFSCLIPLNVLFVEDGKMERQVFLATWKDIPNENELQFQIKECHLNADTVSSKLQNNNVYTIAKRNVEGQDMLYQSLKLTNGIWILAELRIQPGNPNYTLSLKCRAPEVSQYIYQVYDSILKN
Sequence of ATP-binding cassette sub-family B member 6 (Homo sapiens) (Q9NP58 whole entry, looked up): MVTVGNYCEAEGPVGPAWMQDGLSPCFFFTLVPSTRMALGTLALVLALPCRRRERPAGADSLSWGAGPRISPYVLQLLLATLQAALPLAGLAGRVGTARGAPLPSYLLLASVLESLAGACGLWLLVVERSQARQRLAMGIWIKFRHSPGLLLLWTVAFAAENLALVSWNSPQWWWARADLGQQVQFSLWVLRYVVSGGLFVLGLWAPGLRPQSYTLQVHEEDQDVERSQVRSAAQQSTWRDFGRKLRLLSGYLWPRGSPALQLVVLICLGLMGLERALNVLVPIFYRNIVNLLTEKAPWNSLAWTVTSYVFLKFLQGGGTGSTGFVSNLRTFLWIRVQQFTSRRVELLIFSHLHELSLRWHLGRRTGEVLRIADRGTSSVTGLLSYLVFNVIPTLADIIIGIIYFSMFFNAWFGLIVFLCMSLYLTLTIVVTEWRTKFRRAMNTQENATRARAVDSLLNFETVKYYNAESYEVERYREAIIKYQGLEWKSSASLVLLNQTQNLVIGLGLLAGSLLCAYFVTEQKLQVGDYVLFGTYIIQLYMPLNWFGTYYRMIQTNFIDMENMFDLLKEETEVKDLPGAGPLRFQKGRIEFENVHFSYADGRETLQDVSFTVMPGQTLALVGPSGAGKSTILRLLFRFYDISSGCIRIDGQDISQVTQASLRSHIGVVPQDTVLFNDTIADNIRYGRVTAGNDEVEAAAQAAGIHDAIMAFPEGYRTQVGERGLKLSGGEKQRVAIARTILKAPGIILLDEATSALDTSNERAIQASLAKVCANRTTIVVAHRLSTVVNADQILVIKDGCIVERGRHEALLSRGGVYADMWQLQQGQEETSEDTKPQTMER
Sequence of Integrin beta-1 (Homo sapiens) + Integrin alpha-4 (Homo sapiens) (P05556 whole entry, looked up): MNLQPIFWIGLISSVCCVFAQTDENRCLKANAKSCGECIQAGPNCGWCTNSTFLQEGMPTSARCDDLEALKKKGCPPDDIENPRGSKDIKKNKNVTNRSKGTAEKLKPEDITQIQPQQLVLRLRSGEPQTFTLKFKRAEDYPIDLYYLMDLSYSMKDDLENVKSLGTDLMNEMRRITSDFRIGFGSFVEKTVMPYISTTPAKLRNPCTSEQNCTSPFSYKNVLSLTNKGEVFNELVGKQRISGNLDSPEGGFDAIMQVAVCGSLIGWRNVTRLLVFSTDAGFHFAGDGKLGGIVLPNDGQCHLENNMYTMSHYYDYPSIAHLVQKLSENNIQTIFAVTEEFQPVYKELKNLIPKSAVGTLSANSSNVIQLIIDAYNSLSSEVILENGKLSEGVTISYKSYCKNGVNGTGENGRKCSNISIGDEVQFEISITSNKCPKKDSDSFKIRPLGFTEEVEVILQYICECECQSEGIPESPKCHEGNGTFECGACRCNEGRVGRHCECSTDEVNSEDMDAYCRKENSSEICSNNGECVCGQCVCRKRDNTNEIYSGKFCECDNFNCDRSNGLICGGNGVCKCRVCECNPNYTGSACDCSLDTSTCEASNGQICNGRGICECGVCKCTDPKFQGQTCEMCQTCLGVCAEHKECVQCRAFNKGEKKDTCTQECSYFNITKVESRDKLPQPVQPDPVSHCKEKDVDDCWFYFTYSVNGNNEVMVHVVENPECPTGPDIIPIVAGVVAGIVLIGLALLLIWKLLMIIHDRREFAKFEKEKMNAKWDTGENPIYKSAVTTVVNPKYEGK
Sequence of Integrin beta-1 (Homo sapiens) + Integrin alpha-4 (Homo sapiens) (P13612 whole entry, looked up): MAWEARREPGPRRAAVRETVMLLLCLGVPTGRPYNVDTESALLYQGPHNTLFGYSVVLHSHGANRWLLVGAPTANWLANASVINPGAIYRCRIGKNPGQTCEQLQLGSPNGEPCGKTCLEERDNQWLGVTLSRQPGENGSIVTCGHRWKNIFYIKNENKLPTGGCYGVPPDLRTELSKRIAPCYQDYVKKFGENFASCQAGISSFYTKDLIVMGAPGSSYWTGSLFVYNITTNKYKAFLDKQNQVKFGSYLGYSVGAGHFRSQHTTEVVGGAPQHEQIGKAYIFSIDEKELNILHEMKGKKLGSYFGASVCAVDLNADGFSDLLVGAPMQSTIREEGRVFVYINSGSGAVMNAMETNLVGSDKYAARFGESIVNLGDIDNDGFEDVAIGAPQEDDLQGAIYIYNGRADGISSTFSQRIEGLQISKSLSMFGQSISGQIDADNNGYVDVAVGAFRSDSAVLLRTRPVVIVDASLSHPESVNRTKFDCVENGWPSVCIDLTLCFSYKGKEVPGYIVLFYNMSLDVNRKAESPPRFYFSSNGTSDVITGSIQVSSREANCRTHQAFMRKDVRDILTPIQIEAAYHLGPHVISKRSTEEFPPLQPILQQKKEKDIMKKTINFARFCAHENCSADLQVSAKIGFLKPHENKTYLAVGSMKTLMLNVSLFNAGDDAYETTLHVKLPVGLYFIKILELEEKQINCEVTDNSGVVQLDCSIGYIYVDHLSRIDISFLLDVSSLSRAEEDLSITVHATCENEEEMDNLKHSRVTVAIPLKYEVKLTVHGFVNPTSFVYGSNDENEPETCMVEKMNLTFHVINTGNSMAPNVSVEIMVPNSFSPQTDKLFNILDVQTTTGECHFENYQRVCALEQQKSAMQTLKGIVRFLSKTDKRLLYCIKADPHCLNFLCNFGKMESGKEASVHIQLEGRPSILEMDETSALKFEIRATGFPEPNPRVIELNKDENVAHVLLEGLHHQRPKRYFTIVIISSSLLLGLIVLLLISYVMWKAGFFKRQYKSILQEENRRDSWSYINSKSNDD
Sequence of Beta-2 adrenergic receptor (Homo sapiens) (P07550 whole entry, looked up): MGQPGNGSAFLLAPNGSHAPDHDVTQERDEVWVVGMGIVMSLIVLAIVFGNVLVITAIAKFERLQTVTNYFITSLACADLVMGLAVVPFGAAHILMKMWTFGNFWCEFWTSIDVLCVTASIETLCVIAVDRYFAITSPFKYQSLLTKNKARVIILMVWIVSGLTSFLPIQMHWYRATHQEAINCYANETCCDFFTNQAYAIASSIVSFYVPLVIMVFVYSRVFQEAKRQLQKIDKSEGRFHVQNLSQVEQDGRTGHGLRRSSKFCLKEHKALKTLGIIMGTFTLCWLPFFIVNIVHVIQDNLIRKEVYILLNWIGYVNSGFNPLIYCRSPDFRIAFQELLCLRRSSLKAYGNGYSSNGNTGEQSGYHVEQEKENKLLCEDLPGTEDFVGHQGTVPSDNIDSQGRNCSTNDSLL
Sequence of Beta-adrenergic receptor kinase 1 (Homo sapiens) (P25098 whole entry, looked up): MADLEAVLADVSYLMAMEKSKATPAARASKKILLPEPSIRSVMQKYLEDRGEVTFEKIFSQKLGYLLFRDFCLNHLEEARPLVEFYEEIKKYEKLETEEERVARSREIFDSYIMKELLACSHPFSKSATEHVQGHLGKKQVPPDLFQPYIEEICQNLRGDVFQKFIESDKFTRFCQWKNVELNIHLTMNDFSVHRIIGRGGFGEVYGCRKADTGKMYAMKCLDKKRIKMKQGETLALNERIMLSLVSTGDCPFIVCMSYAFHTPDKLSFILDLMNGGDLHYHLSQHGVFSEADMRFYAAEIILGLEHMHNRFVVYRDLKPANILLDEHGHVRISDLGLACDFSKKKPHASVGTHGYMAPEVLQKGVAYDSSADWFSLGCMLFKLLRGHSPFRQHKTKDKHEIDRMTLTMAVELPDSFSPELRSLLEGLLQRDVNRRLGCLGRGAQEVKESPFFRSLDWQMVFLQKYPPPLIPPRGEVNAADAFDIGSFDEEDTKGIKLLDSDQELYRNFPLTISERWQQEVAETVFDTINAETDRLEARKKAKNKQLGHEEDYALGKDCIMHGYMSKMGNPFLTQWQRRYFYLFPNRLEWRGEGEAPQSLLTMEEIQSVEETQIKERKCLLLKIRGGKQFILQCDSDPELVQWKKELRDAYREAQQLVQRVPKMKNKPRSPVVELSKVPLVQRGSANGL

CC(N=C(NC#N)Nc1ccncc1)C(C)(C)C (stereo not drawn)
59.1%: double positive events [6]
inactive: percent of DMSO control GFP [1] 102% | GFP response vs DMSO [2] 103% | percent response of DMSO control [3] 103% | GFP response vs DMSO [4] 99.1% | GFP response, % of DMSO [5] 100% | vesicle binding response [6] 97.4% | inhibition [7] 5.61% | superoxide response (% of plate) [8] 104% | aptamer binding inhibition [9] 3% | response [10] -2.47% | inhibition [11] 0.53% | response [12] -9.1% | binding (% of control) [13] 101% | efflux inhibition (fraction of control) [14] 0.09 | inhibition [15] -10% | differentiation response [16] -1.65%

COc1ccc(CNCCC2(C(C)C)CCOC(C)(C)C2)cc1 (stereo not drawn)
55.9%: double positive events [6]
inactive: percent of DMSO control GFP [1] 99.2% | GFP response vs DMSO [2] 107% | percent response of DMSO control [3] 101% | GFP response vs DMSO [4] 88.7% | GFP response, % of DMSO [5] 97.2% | vesicle binding response [6] 52.5% | inhibition [7] -7.72% | superoxide response (% of plate) [8] 106% | aptamer binding inhibition [9] 3% | response [10] -6.71% | inhibition [11] -2.2% | response [12] 2.72% | binding (% of control) [13] 97.2% | efflux inhibition (fraction of control) [14] -0.1 | inhibition [15] -1% | differentiation response [16] 0.24%

c1ccc(-c2ccccn2)nc1
active: inhibition [15] 55%
54.1%: double positive events [6]
inactive: percent of DMSO control GFP [1] 103% | GFP response vs DMSO [2] 112% | percent response of DMSO control [3] 107% | GFP response vs DMSO [4] 101% | GFP response, % of DMSO [5] 102% | vesicle binding response [6] 157% | inhibition [7] 6.95% | superoxide response (% of plate) [8] 96.7% | aptamer binding inhibition [9] 8% | response [10] -1.6% | inhibition [11] -7.99% | response [12] -2.77% | binding (% of control) [13] 101% | efflux inhibition (fraction of control) [14] -0.08 | differentiation response [16] -4.57%

Cc1cc(/C=N/O)c(C)n1-c1ccc(Br)cc1
inactive: percent of DMSO control GFP [1] 100% | GFP response vs DMSO [2] 101% | percent response of DMSO control [3] 96.5% | GFP response vs DMSO [4] 93.7% | GFP response, % of DMSO [5] 91.1% | vesicle binding response [6] 263% | inhibition [7] -7.79% | superoxide response (% of plate) [8] 115% | aptamer binding inhibition [9] 2% | response [10] 11.8% | inhibition [11] -0.76% | response [12] -0.17% | binding (% of control) [13] 105% | efflux inhibition (fraction of control) [14] -0.145 | inhibition [15] -1% | differentiation response [16] -6.03%
65.6%: double positive events [6]

CCN(CCCc1ccccc1)CCCc1ccccc1
inactive: percent of DMSO control GFP [1] 100% | GFP response vs DMSO [2] 103% | percent response of DMSO control [3] 102% | GFP response vs DMSO [4] 106% | GFP response, % of DMSO [5] 118% | vesicle binding response [6] 202% | inhibition [7] 27.8% | superoxide response (% of plate) [8] 118% | aptamer binding inhibition [9] 0% | response [10] -9.83% | inhibition [11] 34.3% | response [12] -9.09% | binding (% of control) [13] 103% | efflux inhibition (fraction of control) [14] 0.04 | inhibition [15] 3% | differentiation response [16] -9.91%
63.1%: double positive events [6]

CC(=O)[C@H]1CC[C@H]2[C@@H]3C[C@H](C)C4=CC(=O)CC[C@]4(C)[C@H]3[C@@H](O)C[C@]12C
inactive: percent of DMSO control GFP [1] 95.9% | GFP response vs DMSO [2] 116% | percent response of DMSO control [3] 102% | GFP response vs DMSO [4] 86.9% | GFP response, % of DMSO [5] 92.6% | vesicle binding response [6] 151% | inhibition [7] 2.58% | superoxide response (% of plate) [8] 95.6% | aptamer binding inhibition [9] 8% | response [10] -10% | inhibition [11] -0.56% | response [12] 2.7% | binding (% of control) [13] 108% | efflux inhibition (fraction of control) [14] 0.09 | inhibition [15] 9% | differentiation response [16] -2.46%
63.6%: double positive events [6]

O=C(O)c1ccc(C(=O)C(=O)c2ccccc2)cc1
65.4%: double positive events [6]
inactive: percent of DMSO control GFP [1] 104% | GFP response vs DMSO [2] 98.3% | percent response of DMSO control [3] 109% | GFP response vs DMSO [4] 101% | GFP response, % of DMSO [5] 102% | vesicle binding response [6] 304% | inhibition [7] -17.1% | superoxide response (% of plate) [8] 110% | aptamer binding inhibition [9] 3% | response [10] 4.67% | inhibition [11] 1.48% | response [12] 0.41% | binding (% of control) [13] 96.6% | efflux inhibition (fraction of control) [14] -0.01 | inhibition [15] -10% | differentiation response [16] -6.6%

COc1cc(CNCc2ccc(OC)c(OC)c2OC)cc(OC)c1
active: inhibition [11] 64.9% | response [12] 22.7%
inactive: percent of DMSO control GFP [1] 105% | GFP response vs DMSO [2] 110% | percent response of DMSO control [3] 105% | GFP response vs DMSO [4] 104% | GFP response, % of DMSO [5] 112% | vesicle binding response [6] 178% | inhibition [7] 33.8% | superoxide response (% of plate) [8] 106% | aptamer binding inhibition [9] 2% | response [10] -16% | binding (% of control) [13] 102% | efflux inhibition (fraction of control) [14] 0 | inhibition [15] 1% | differentiation response [16] -11.9%
60.7%: double positive events [6]

CC(C)[C@H]1CN(C)CCN1Cc1cn(C)nc1-c1cccc(Cl)c1
inactive: percent of DMSO control GFP [1] 105% | GFP response vs DMSO [2] 104% | percent response of DMSO control [3] 98.9% | GFP response vs DMSO [4] 90.1% | GFP response, % of DMSO [5] 102% | vesicle binding response [6] 48.9% | inhibition [7] 3.7% | superoxide response (% of plate) [8] 104% | aptamer binding inhibition [9] -1% | response [10] -4.02% | inhibition [11] 19.9% | response [12] -0.96% | binding (% of control) [13] 99.3% | efflux inhibition (fraction of control) [14] 0.3 | inhibition [15] 1% | differentiation response [16] 3.18%
58.1%: double positive events [6]
